Among all 320,000 compounds or so, about 22,000 (6.9%) were called active. Roughly 27% stayed inconclusive and do not appear here. This is one part of a sample in which actives are shown more often than they occur. Unmarked numbers belong to inactive results. Calls follow the shape of the dose curve; as a rule, active = well fitted inhibition curve with a large enough effect; inconclusive = small, poorly fitted or top-dose-only effect, or another doubt; inactive = no such curve, though single readings can be large or run the other way.
% is scaled to controls: 0 for no effect and ±100 for the full control effect; potency is read from the fitted curve at half-maximal effect.

The nature of the assay: Primary qHTS for delayed death inhibitors of the malarial parasite plastid, 96 hour incubation. Conditions: P. falciparum luciferase reporter growth; series mostly up to 28.7 µM; activity change, negative = inhibition: at the top concentration. The gist of the method: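 Infected RBCs, 2% Hct / 0.05% parasitemia final; luciferase-reporter P. falciparum; cpd 96 h, 37 C, 5% CO2; luciferase detection reagent; luminescence.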
As for `COC(=O)C1C(=O)NCC1c1ccc(C)cc1` (configuration not stated), the “activity change, negative = inhibition” value was 9.9%.
Consider `COc1ccccc1N1CCC(N2CCN(CC(C)(C)C)C(CCO)C2)CC1` (configuration not stated), for which the Potency is 0.465 µM (active).
`C=CCn1c(SCC(=O)NC)nnc1C12CC3CC(CC(C3)C1)C2`: the Potency is 11.7 µM (active).
Turning to `CCSc1nc(O)c(C(c2cccc(OC)c2)c2c(O)nc(SCC)[nH]c2=O)c(=O)[nH]1`, the “activity change, negative = inhibition” value is 5.94%.
On to `CS(=O)(=O)N1CCc2nc(-c3ccccc3)sc2C1`, for which the “activity change, negative = inhibition” value was 243%.
`Cc1ccc(CC2CC(=O)N(c3cc(C)ccc3C)C2=O)cc1` (configuration not stated): the “activity change, negative = inhibition” value was -18.3%.
`CCC(=O)c1ccc(OCC(=O)OCC(=O)NC2CCCCCC2)cc1`: the “activity change, negative = inhibition” value is 19.3%.
Consider `CCN(CC)S(=O)(=O)c1ccc(Cl)c(C(=O)NCCN2CCOCC2)c1`, for which the “activity change, negative = inhibition” value is -25.2%.
Still for that read-out and setting: next, `CCOC(=O)c1ccccc1NS(=O)(=O)c1ccc(OC)cc1`: 15.9%.
In the case of `Cc1cccc(C)c1NC(=O)CN(C)C(=O)CCC(=O)c1ccccc1`, the “activity change, negative = inhibition” value is -21%.
Take `COc1cccc(NC(=O)[C@H](Cc2c[nH]c3ccccc23)NC(=O)[C@@H]2Cc3ccccc3CN2)c1`: the Potency was 11.7 µM (active).
For `O=C(CNC(=O)[C@@H]1Cc2ccccc2CN1)NC1CCCCC1`, the “activity change, negative = inhibition” value was 38.7%.
As to `COc1ccc(CN(Cc2ccc(OC)cc2)C(=O)c2cccs2)cc1`, the “activity change, negative = inhibition” value was -6.73%.
Consider `CCn1c(COc2ccccc2)nnc1SCC(=O)NCc1ccco1`, for which the “activity change, negative = inhibition” value is 51%.
Take `Cc1csc(NC(=O)CSc2nnc(-c3cccnc3)o2)n1`: the “activity change, negative = inhibition” value is -15.7%.
Regarding `COc1ccc(-c2sc3ccc(OC)cc3c2C#Cc2ccccn2)cc1`, the Potency was 2.33 µM (active).
In the case of `Oc1ccc(N=Cc2c(O)ccc3ccccc23)cc1`, the Potency is 6.57 µM (active).
Consider `COCCNC(=O)NC(=O)COC(=O)C1(c2ccc(Cl)cc2)CC1`, for which the “activity change, negative = inhibition” value was 23.1%.
On to `NC1=NC(=O)S/C1=C\c1ccc(O)cc1`, for which the “activity change, negative = inhibition” value was -5.18%.
`Cc1nn(Cc2ccc(Cl)cc2)c(Cl)c1/C=N/NC(=O)CNc1ccccc1F`: the Potency was 9.28 µM (active).
As for `Cc1cc(C)c(SCCc2ccncc2)c(C)c1`, the Potency is 10.4 µM (active).
As to `CCOc1ccc(N2CC(C(=O)NCc3ccccn3)CC2=O)cc1` (configuration not stated), the “activity change, negative = inhibition” value is 0.718%.
For `Brc1ccccc1C1N=C(c2ccccc2)NO1` (configuration not stated), the “activity change, negative = inhibition” value is 189%.
As to `Cc1ccc(-c2nn(-c3ccccc3)cc2C(=O)NCCCN2CCCC2=O)cc1`, the “activity change, negative = inhibition” value was -20.1%.
For `Cc1ccc(S(=O)(=O)N2CCCCC2)cc1NC(=O)c1cccnc1`, the “activity change, negative = inhibition” value was 4.25%.
The same measure, in the same setting: next, `CC(/C=C/C1(O)C(C)CC(=O)CC1(C)C)OC1OC(CO)C(O)C(O)C1O` (configuration not stated): 57.5%; `CC(/C=N/NC(=O)c1cc(-c2ccc3ccccc3c2)n[nH]1)=C\c1ccco1`: 10.6%; `COc1ccc(CNc2cc(C)cc(C)c2)cc1OC`: 333%.
On the same count and under the same terms, the same measure for `C=CCn1c(=NC(=O)c2cccs2)sc2cc(NC(C)=O)ccc21`: 110%.
Regarding `COc1ccc(Nc2ncnc3sc(-c4ccccc4)cc23)c(OC)c1`, the “activity change, negative = inhibition” value is 0%.
As for `Cc1ccc(OCCOc2cccc(/C=N/NC(N)=O)c2)cc1`, the “activity change, negative = inhibition” value was -1.16%.
Regarding `COC(=O)c1ccc(S(=O)(=O)N2CCc3ccccc3C2)cc1`, the “activity change, negative = inhibition” value is 4.42%.
As for `Cc1ccccc1NC(=O)C1CCCN(C(=O)NCc2ccccc2)C1` (configuration not stated), the “activity change, negative = inhibition” value is -4.69%.
The same measure, in the same setting: the same measure for `CC(=O)Nc1c2c(nn1-c1ccc(C)cc1C)CS(=O)C2` (configuration not stated): -3.12%; for `CCc1cccc(NC(=O)C2CCCN(S(=O)(=O)c3ccc4[nH]c(=O)ccc4c3)C2)c1` (configuration not stated): -7.69%; for `C/C(=N\NC(=O)CC(C)C)c1c(C(F)(F)F)[nH]n(-c2nc3ccccc3s2)c1=O`: 0%.
As to `CCOc1ccc(-n2c(SCC(=O)NC3CCS(=O)(=O)C3)nnc2-c2cccnc2)cc1` (configuration not stated), the “activity change, negative = inhibition” value is 10.7%.
On the same count and under the same terms, the same measure for `CN(C)C(=O)c1ccc(NC(=O)COC(=O)c2cc3c(s2)CCCCC3)cc1`: -11.1%; for `COc1ccccc1OCCOc1ccc(/C=C2\C(=N)N3N=C(C)SC3=NC2=O)cc1`: 21.5%.
For `Cc1ccc2c(c1)N(CC(=O)NCCCN1CCCCC1)C(=O)c1cccnc1O2`, the Potency is 9.28 µM (active).
In the case of `COc1ccc(Nc2nc(-c3ccccc3)cs2)cc1`, the “activity change, negative = inhibition” value is 8.91%.
For `CC(Cc1cccs1)N(Cc1ccc(Cl)cc1)C(=O)c1ccncc1` (configuration not stated), the Potency was 13.1 µM (active).
For the molecule `Cc1cc(C)c(C#N)c(SCC(=O)N(CC(C)C)C2CCS(=O)(=O)C2)n1` (configuration not stated), the “activity change, negative = inhibition” value was -12.5%.
With `CCOCCCNC(=O)c1ccc(CS(=O)(=O)c2cccc(C(F)(F)F)c2)o1`, the “activity change, negative = inhibition” value was -15.9%.
For `O=C1OC(/C=C/c2ccccc2)=NC/1=C/c1ccco1`, the “activity change, negative = inhibition” value was 41.8%.
For `CC(C)Cc1nnc(NC(=O)CCc2ccccc2)s1`, the “activity change, negative = inhibition” value was -25%.
As to `Cc1cccc(-c2nc(CS(=O)CC(=O)NC(C)CCc3ccccc3)c(C)o2)c1` (configuration not stated), the “activity change, negative = inhibition” value is -2.67%.
For `CCN1C(=O)[C@@H]2[C@@H](c3ccc(-c4ccc(OC)cc4)c(OC)c3)N3CCC[C@@]3(C(=O)OC)[C@@H]2C1=O`, the Potency is 10.4 µM (active).
For `C#CCOCCOCCOCCNc1nc(N2CCN(C(=O)[C@H](CCC(=O)O)n3cc(C(N)CO)nn3)CC2)nc(N2CCN(C(=O)[C@H](CCCCN)n3cc(C(N)CC(C)C)nn3)CC2)n1` (some centres not stated), the “activity change, negative = inhibition” value was 79.2%.
Regarding `O=C(NCc1ccccc1)C1=C[C@H](C2CC2)C[C@H](OCc2ccc(CO)cc2)O1`, the “activity change, negative = inhibition” value is -19.2%.
`COCCCNc1nc2c(-c3cccc(C)c3)nnn2c2ccc(Cl)cc12`: the “activity change, negative = inhibition” value is 2.68%.
Turning to `O=C(Nc1ccccc1C(=O)N1CCOCC1)c1ccc(Cl)cc1`, the Potency was 13.1 µM (active).
